Holding throughout (assay): PBM binding z-score (relative to random genomic background probes); higher = stronger binding; sequences stand for … in GC…GCGATTGACAGCGTAGAATGAAGG
The test system of assay [1] is FXR:RXRa (NR concentration 270 nM, RXRa partner concentration 90 nM). In outline: (§1)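 On custom Agilent 4×180K arrays, double-stranded probes with 34-nt variable regions carried direct-repeat seeds, single-nucleotide variants, half-site ablations or random human genomic background. Ligand-free nuclear receptor dimers were applied for 1 h, and binding was read with antibodies against each partner (one per run). Binding z-scores come from regression-normalized fluorescence, with the random background probes as reference.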

Assay [2] relates to LXRa:RXRa (NR concentration 270 nM, RXRa partner concentration 90 nM). The gist of the method: as §1
The test system of assay [3] is LXRa homodimer (NR concentration 270 nM). The gist of the method: as §1
Assay [4] has as its system LXRb:RXRa (NR concentration 270 nM, RXRa partner concentration 90 nM). The gist of the method: as §1
Assay [5] deals with LXRb homodimer (NR concentration 270 nM). The gist of the method: as §1
The subject of assay [6] is PPARa:RXRa (NR concentration 270 nM, RXRa partner concentration 90 nM). In outline:
as §1

The test system of assay [7] is PPARg:RXRa (NR concentration 180 nM, RXRa partner concentration 90 nM). In outline:
as §1

The subject of assay [8] is PPARg:RXRa 270nM:90nM, anti-RXR (NR concentration 270 nM, RXRa partner concentration 90 nM). The gist of the method: as §1
The test system of assay [9] is PPARg:RXRa 30nM:10nM, anti-RXR (NR concentration 30 nM, RXRa partner concentration 10 nM). The gist of the method: as §1
The test system of assay [10] is PPARg:RXRa 90nM:30nM, anti-RXR (NR concentration 90 nM, RXRa partner concentration 30 nM). The gist of the method: as §1
For assay [11], the system named is PPARg:RXRa DBDmut IVT, anti-RXR (DBD mutation: RXRa K156A/R161A, NR concentration 270 nM, RXRa partner concentration 90 nM). The gist of the method: as §1
For assay [12], the system named is PPARg:RXRa IVT, anti-PPARg (NR concentration 270 nM, RXRa partner concentration 90 nM). In outline: as §1
Assay [13] concerns PPARg DBDmut:RXRa IVT, anti-PPARg (DBD mutation: PPARg1 K132A/R137A, NR concentration 270 nM, RXRa partner concentration 90 nM). The gist of the method:
as §1

Assay [14] concerns PPARg DBDmut IVT, anti-PPARg (DBD mutation: PPARg1 K132A/R137A, NR concentration 270 nM). In outline: as §1
Assay [15] concerns PPARg homodimer (NR concentration 180 nM). The gist of the method:
as §1

The test system of assay [16] is PXR:RXRa (NR concentration 270 nM, RXRa partner concentration 90 nM). The gist of the method: as §1
In assay [17] the test system is PXR homodimer (NR concentration 270 nM). In outline:
as §1

In assay [18] the test system is RARa:RXR (NR concentration 270 nM, RXRa partner concentration 90 nM). In outline:
as §1

The subject of assay [19] is RARa homodimer (NR concentration 270 nM). The gist of the method: as §1
In assay [20] the test system is RARb:RXRa (NR concentration 270 nM, RXRa partner concentration 90 nM). In outline:
as §1

For AATACAGGGACACTAGGCCAGAGTAGGTACGAAT, the PBM binding z-score in assay [1] was -0.211; in assay [2], -0.375; in assay [3] it was -0.0605; in [4] it was -0.483; in [5] it was -0.0261; in assay [6], -0.00279. Also, the PBM binding z-score in [7] turned out to be 0.846; in assay [8] it was 0.394; in [9] it was 0.113; in [10], 0.294; in [11], 0.603; in assay [12] it was 1.52. Besides, the PBM binding z-score is 0.579 in assay [13]; 0.0521 in [14]; -0.62 in assay [15]; -0.635 in assay [16]; 0.0323 in assay [17]; -0.555 in assay [18]. The PBM binding z-score in [19] was -0.036; in assay [20] it was 0.688.
On to TCTATTAGCTGATTAGGGCAACCGAAACAGCGGA, for which the PBM binding z-score in [1] was 0.113; in [2], -0.201; in assay [3], -0.333; in [4] it was -0.12; in [5] it was -0.075; in [6], 0.627. Besides, the PBM binding z-score in assay [7] was -0.00749; in assay [8], 1.41; in [9], 2.86; in assay [10] it was 2.13; in [11], 1.49; in assay [12] it was 1.49. The PBM binding z-score in assay [13] is 0.731; in assay [14], 0.319; in assay [15], -0.183; in assay [16], -0.0443; in [17], -0.871; in assay [18] it was 0.252. Moreover, the figures for the PBM binding z-score in [19] and in assay [20] were -0.337 and 0.444, respectively.
For ACAGACAGGTGAGTGAATGTAACTCAGCTGGACG, the PBM binding z-score in assay [1] was -0.0424; in assay [2], -0.166; in assay [3], -0.418; in [4], -0.486; in assay [5] it was -0.454; in assay [6], 0.0946. Further, the PBM binding z-score is 0.779 in assay [7]; -0.286 in assay [8]; -0.216 in assay [9]; -0.145 in assay [10]; 0.386 in assay [11]; 0.325 in [12]. Besides, the PBM binding z-score in assay [13] was -0.206; in assay [14] it was -0.309; in [15] it was -0.0515; in assay [16], -0.136; in [17] it was 0.0208; in [18], 0.0204. Besides, the PBM binding z-score in assay [19] was -0.0735; in assay [20], 0.384.
ATCGAAAGGTTGAAGGTGAGTATACCCACCCGAA: the PBM binding z-score in [1] was 0.788; in [2], 1.06; in assay [3], -0.269; in assay [4] it was 0.741; in [5], 0.0854; in [6] it was 2.36. Also, the PBM binding z-score in assay [7] is 1.68; in [8], 1.92; in assay [9], 0.761; in assay [10] it was 1.52; in [11], -0.526; in [12], 0.764. Besides, the PBM binding z-score is 0.619 in [13]; 0.928 in [14]; 0.699 in assay [15]; 1.06 in assay [16]; -0.0881 in assay [17]; 1.79 in assay [18]. The values for the PBM binding z-score in [19] and in assay [20] were 0.177 and 1.66, respectively.
In the case of TTACCAAGGTGAAGGGCGTTGATCCCTCTGTAGA, the PBM binding z-score in assay [1] is 0.622; in assay [2], 0.629; in [3], -0.192; in assay [4] it was 0.495; in [5] it was -0.575; in [6] it was 1.47. The PBM binding z-score in [7] came to 0.846; in [8], 2.19; in [9], 0.835; in assay [10], 1.69; in assay [11], 1.73; in [12] it was 2.43. In addition, the PBM binding z-score in assay [13] was -0.0766; in [14], -0.0935; in assay [15], 0.279; in assay [16] it was 0.365; in assay [17], -0.351; in assay [18], 0.762. The PBM binding z-score in assay [19] was -0.0384; in [20] it was 1.64.
As for CCTTACGGGTCACTGACTGGTTATAGCATTTGGA, the PBM binding z-score in assay [1] was 5.56; in [2], 3.75; in [3], 0.422; in [4], 3.15; in [5], -0.0702; in assay [6] it was 4.99. Besides, the PBM binding z-score in assay [7] is 4.13; in [8], 4.14; in assay [9] it was 1.38; in [10], 2.81; in [11], 3.65; in assay [12], 3.69. Also, the PBM binding z-score is 0.987 in assay [13]; 0.315 in [14]; 3.15 in assay [15]; 3.1 in assay [16]; 0.287 in assay [17]; 4.06 in assay [18]. The PBM binding z-score in assay [19] was determined as 2.05; in assay [20], 4.02.

(Values after the supplement of paper PMC6555819.)
